Screening results (PubChem BioAssay)
MazF activator – activators of E. coli MazEF toxin-antitoxin RNase. FAM/BHQ RNA-DNA oligo cleavage fluorescence, 5 h. activation, % at 20 µM. 350,000 tested, 0.32% active. AID 504720; in the data active means activation above about 50%
Bead autofluor – counter-screen for toxin protease inhibitors: compound fluorescence. compound autofluorescence counterscreen, microsphere flow cytometry; active compounds read high. fluorescence intensity (no concentration beside the values). 360,000 tested, 3.1% active; in the data active means fluorescence intensity above about 16000; inconclusive means no clear call, values can overlap the other calls
BoNT F protease – blocks Botulinum neurotoxin F light chain protease; Multiplex microsphere protease cleavage assay, flow cytometry; inhibition, % at 10 µM; 360,000 tested, 0.22% active; in the data active means inhibition above about 35%, passing the limit was not always enough; inconclusive means no clear call, values can overlap the other calls
Anthrax LF prot – inhibitors of Bacillus anthracis lethal factor protease | P15917 | multiplex microsphere protease cleavage assay, LF | inhibition, % at 10 µM | 360,000 tested, 0.12% active
Target sequence (P15917 whole entry, looked up): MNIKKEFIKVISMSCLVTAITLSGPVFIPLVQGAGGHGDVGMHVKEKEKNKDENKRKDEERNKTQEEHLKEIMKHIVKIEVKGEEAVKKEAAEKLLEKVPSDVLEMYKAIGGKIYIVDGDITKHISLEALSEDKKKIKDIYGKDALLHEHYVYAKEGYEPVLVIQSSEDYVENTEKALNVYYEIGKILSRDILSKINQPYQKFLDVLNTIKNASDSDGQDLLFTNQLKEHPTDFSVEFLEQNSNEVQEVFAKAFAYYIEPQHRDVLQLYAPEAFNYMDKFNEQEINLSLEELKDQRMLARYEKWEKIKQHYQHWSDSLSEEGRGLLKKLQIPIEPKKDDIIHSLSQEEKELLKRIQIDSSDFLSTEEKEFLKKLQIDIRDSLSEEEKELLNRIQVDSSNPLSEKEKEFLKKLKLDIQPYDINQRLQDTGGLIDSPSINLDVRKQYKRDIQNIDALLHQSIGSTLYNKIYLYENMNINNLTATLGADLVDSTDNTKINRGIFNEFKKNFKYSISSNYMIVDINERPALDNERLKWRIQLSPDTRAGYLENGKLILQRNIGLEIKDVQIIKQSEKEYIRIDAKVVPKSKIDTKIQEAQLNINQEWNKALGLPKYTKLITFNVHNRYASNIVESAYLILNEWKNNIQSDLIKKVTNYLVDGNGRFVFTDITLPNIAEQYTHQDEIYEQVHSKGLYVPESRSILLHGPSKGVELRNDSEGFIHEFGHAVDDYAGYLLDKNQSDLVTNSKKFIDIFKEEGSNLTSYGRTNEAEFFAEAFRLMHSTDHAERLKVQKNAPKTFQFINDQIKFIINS
BoNT-A LC inh2 – inhibitors of Botulinum neurotoxin A light chain protease | inhibition, % at 10 µM | multiplex microsphere protease substrate cleavage, flow cytometry | 360,000 tested, 0.17% active
Large screens that a line does not name were inactive. Most compounds without a hit are left out; they make up all but 3.7% or so of the library. Unless noted, no stated cut-off is given here; in the data, active means inhibition above about 30%; inconclusive means no clear call, values can overlap the other calls; inactive means below that.

CC(C)C[C@H]1CNC(=S)N1C[C@H]1CCCN1C[C@H](Cc1ccc(O)cc1)N1C[C@H](Cc2ccc(O)cc2)N(CC2CCCCCC2)C1=S	none (no result: MazF activator)
COC(=O)c1cccc(COC(=O)c2ccc(CS(=O)(=O)c3ccc(C)cc3)cc2)c1	none
Nc1nnc(SCc2ccccc2)n1-c1ccccc1	Bead autofluor 17516, BoNT-A LC inh2 inconclusive
Cc1cc2oc(=O)cc(CN3CCN(c4ccc(Cl)c(Cl)c4)CC3)c2cc1Cl	none (no result: MazF activator)
COc1ccc(C(=O)N2CCCC(c3nc(-c4ccc(OC)c(OC)c4)no3)C2)c(OC)c1 (centres undefined)	Bead autofluor 20939
O=Cc1c(NCc2ccco2)nc2ccccn2c1=O	none
Cc1oc(-c2cccc(Cl)c2)nc1CN1CCC(C(=O)NCC2CCCO2)CC1 (centres undefined)	none
Cc1ccc(CC(=O)NCC(C)C)cc1	Bead autofluor 22914
COCCCNC(=O)C[C@H]1C[C@H](C(=O)N2CCCCC2)[C@@]2(C)c3[nH]c4cc(-c5ccco5)ccc4c3CCN2C1=O	none
O=C(CCCn1c(=S)[nH]c2ccccc2c1=O)NC1CCCC1	Bead autofluor 16938
CCc1nc(Nc2ccc3c(c2)OCCO3)c2oc3ccccc3c2n1	Bead autofluor 17390
CCCc1cc(=O)[nH]c2nnc(SCC(=O)Nc3cccc(NC(C)=O)c3)n12	Bead autofluor inconclusive
CC1Oc2ccccc2N(CC(=O)NC2CC2)C1=O (centres undefined)	none
CC(=O)/C=C1/SC(CC(=O)O)C(=O)N1c1ccccc1 (centres undefined)	Bead autofluor 17699
COc1ccc(-c2ccc(CN3C(C)C(=O)N(Cc4cn(CCC5OCCO5)nn4)CCS3(=O)=O)cc2)cc1OC (centres undefined)	none
CC(C)c1ccc(NC(=O)COc2ccc(S(=O)(=O)N3CCOCC3)cc2)cc1	none
CCSc1nnc(SCC(=O)c2c(N)n(C)c(=O)n(C)c2=O)s1	none
O=C(Nc1cccc2c1CCCC2)c1cc(C2CCCCN2S(=O)(=O)c2cccs2)on1 (centres undefined)	none (no result: MazF activator)
N#CCCCSc1ncccc1-c1nc2ccccc2[nH]1	Bead autofluor 19935
O=C(c1ccc(CS(=O)(=O)Cc2ccc(Cl)cc2)o1)N1CCCC1	Bead autofluor 23181
CSCCC(NC(=O)C1CCC(C)CC1)C(=O)O (centres undefined)	Bead autofluor 23567, BoNT-A LC inh2 inconclusive
CCCN(CCC)C(C(=O)Nc1cccc(OC)c1)c1ccccc1 (centres undefined)	Bead autofluor 22137
S=c1[nH]nc(CSc2nc3ccccc3s2)n1Cc1ccccc1	none
O=C(Nc1ccc2oc(-c3ccccc3)nc2c1)C1CCCO1 (centres undefined)	none
Cc1ccc(S(=O)(=O)N2CCN(Cc3nc4sc(C)c(C)c4c(=O)[nH]3)CC2)cc1	MazF activator 88.2
CC1(C)CC(=O)c2c(O)cc(OCc3ccc([N+](=O)[O-])cc3)cc2O1	Bead autofluor 24979, BoNT-A LC inh2 inconclusive
O=C(NCc1cc2ccccc2[nH]1)c1ccccc1F	BoNT F protease inconclusive
CSCCC(NS(=O)(=O)c1ccccc1)C(=O)Nc1nccs1 (centres undefined)	Bead autofluor inconclusive, BoNT F protease inconclusive, Anthrax LF prot inconclusive
O=C(COc1ccc(Cl)cc1Cl)NC(=O)N1CCOCC1	Bead autofluor 16969
COc1ccc(C2CC(=O)N3CN(Cc4ccco4)CSC3=C2C#N)cc1 (centres undefined)	Bead autofluor 20177, BoNT-A LC inh2 inconclusive
Clc1ccccc1OCCNc1nc(NCC2CC2)nc2ccsc12	none (no result: MazF activator)
CCn1c(=O)c2ccccc2n(CC(=O)NCCC2=CCCCC2)c1=O	none
CC(C)(C)NC1=CC(=O)OC12CCCCC2	Bead autofluor 23197
O=C(Nc1ncc(Cc2ccccc2Cl)s1)C1CCCO1 (centres undefined)	none
Nc1c(C(=O)CSc2nnnn2-c2ccc(O)cc2)c(=O)[nH]c(=O)n1C1CC1	none
NC(=O)c1sc2nnc(-c3ccccc3)c(-c3ccccc3)c2c1N	Bead autofluor 17320, BoNT F protease inconclusive
O=C(NCCc1ccccc1)c1c[nH]c2ccccc2c1=O	none
CN1/C(=C/C2CC(=O)NC2=O)C(C)(C)c2ccccc21 (centres undefined)	Bead autofluor 19664
O=C1COc2ccc(-c3csc(=Nc4ccc(OC(F)F)cc4)n3CC3CCCO3)cc2N1 (centres undefined)	Bead autofluor 18135
CC(C)c1nnc(N2C(=O)C(O)=C(C(=O)c3cccs3)C2c2ccccc2)s1 (centres undefined)	MazF activator 172.0
COc1ccc(C(=O)NC(CCSC)C(=O)NC2CC2)cc1 (centres undefined)	Bead autofluor inconclusive
COc1ccc(-c2ccnc3nc(N4CCN(c5ccccc5)CC4)nn23)cc1	Bead autofluor 22429, BoNT-A LC inh2 inconclusive
COc1ccc(OCCCC(=O)NCc2ccco2)cc1	none
C=CCNC(=S)N/N=C/c1ccc(OCc2ccccc2Cl)cc1	Bead autofluor 19727
CC1CC(C)CN(C(=O)Cn2c(-c3nonc3N)nc3ccccc32)C1 (centres undefined)	none
O=C(N/N=C/C=C/c1ccccc1)c1cccc(Br)c1	MazF activator 53
COc1cccc(COC(=O)c2ccc3c(=O)n4c(nc3c2)CCC4)c1OC	none
O=C(CSc1nc(C2CC2)nc2ccccc12)N1CCCCC1	none
CN(C)N=Nc1ccc(-c2cn(Cc3ccccc3)cn2)cc1	BoNT F protease inconclusive
